Compound activity as filed in PubChem.
CBFb-RUNX1 inh = blocks binding between human CBF-beta and RUNX1; AlphaScreen CBFb-His/RUNX1-biotin binding, biochemical; Potency, µM (doses to about 59.8 µM), inactives show at the highest dose activity, negative = inhibition, most hits filed as inhibitors; 230,000 tested, under 10 active; AID 1477; also: % of control where 0% means no effect
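Interaction loss through any mechanism counts as activity. Pre-formed complex of His-CBF-beta and biotin-RUNX1 (30 nM apiece) is incubated with compound 15 min, then with 50 ng nickel and 50 ng streptavidin beads for 90 min before AlphaScreen detection.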
Tau fibril FP = tau fibrillization inhibition (FP); P10636; K18 P301L tau heparin fibrillization, Alexa594 FP, 6 h; Potency, µM (doses to about 57.7 µM), for the others: at the top dose activity, negative = inhibition, usual class: inhibitors; actives 0.39% (n = 280,000); AID 1468; also: potency is read from the fitted curve at half-maximal effect; % is scaled to controls: 0 for no effect and ±100 for the full control effect; nearly all actives have a fitted effect of over 55% in size
Target sequence (P10636 561-689 P618L limits assumed): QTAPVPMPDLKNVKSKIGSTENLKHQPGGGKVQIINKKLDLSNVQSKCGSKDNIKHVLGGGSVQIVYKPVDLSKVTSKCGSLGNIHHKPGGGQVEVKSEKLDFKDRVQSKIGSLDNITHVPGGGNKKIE
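Quantitative HTS format: compounds meet 15 uM recombinant K18 P301L tau and Alexa 594-tau tracer in 100 mM sodium acetate pH 7; 20 uM heparin triggers fibrillization at 37 C over 6 hr; FP gives the signal.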
Tau fluor counter = counter-screen for tau fibril formation inhibitors; tau K18 P301L Alexa594 fluorescence, heparin fibrillization; Potency, µM (titrated, usually from 57.7 µM), inactives show at the highest dose activity change, negative = decrease; actives 0.93% (n = 280,000); AID 1463; also: potency is read from the fitted curve at half-maximal effect; % is scaled to controls: 0 for no effect and ±100 for the full control effect; nearly all actives have a fitted effect of over 55% in size
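Human K18 P301L tau (15 uM unlabeled plus 0.24 uM Alexa 594-labeled, final) in 100 mM sodium acetate pH 7 was mixed with compound and 20 uM heparin and incubated 6 hr at 37 C.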
Tau fibril ThT = tau fibrillization inhibition (ThT binding) | P10636 | Potency, µM (doses to about 57.4 µM), without a hit: at the highest dose activity, negative = inhibition, most hits filed as inhibitors | recombinant tau K18 P301L, heparin-induced fibrillization, ThT fluorescence | AID 1460 | actives 2.1% (n = 270,000); also: potency is read from the fitted curve at half-maximal effect; % is scaled to controls: 0 for no effect and ±100 for the full control effect; nearly all actives have a fitted effect of over 55% in size
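Heparin-induced fibrillization of the P301L-mutant K18 repeat-domain fragment of human tau was followed by ThT binding in quantitative high-throughput format.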
JMJD2E inh = JMJD2E (human) inhibition; JMJD2E catalytic domain, FDH-coupled NADH fluorescence (FDH is formaldehyde dehydrogenase); actives 1.6% (n = 230,000); Potency, µM (titrated, usually from 57.1 µM), for the others: top-dose activity change, negative = inhibition, actives largely listed as inhibitors; AID 2147; active = well fitted inhibition curve with a large enough effect, not every such curve was filed as active; inconclusive = small, poorly fitted or top-dose-only effect, or another doubt; inactive = no such curve, though single readings can be large or run the other way;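 also: potency is read from the fitted curve at half-maximal effect; 0% = wells with enzyme and -100% = buffer wells without enzyme; nearly all actives have a fitted effect of over 50% in size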
Target sequence (B2RXH2 1-337 limits assumed): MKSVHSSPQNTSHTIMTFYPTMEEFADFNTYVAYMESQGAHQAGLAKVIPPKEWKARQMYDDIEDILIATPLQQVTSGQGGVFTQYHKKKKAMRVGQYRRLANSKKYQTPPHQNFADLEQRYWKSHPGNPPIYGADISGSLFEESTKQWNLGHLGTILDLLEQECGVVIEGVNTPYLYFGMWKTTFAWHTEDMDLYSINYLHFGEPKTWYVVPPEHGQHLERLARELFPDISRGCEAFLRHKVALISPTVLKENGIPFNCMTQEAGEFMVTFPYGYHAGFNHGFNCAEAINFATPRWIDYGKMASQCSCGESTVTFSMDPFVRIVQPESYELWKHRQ
LMNA splice mod = changes lamin A minigene splicing in HeLa cells; actives 0.01% (n = 200,000); AID 1487; HeLa LMNA splicing GFP/RFP minigene ratio, 48 h; Potency, µM (top dose mostly 46.1 µM), for the others: at the top dose ratio change, negative = inhibition, usual class: inhibitors; active = well fitted inhibition curve with a large enough effect in the signal ratio, with a control signal flat, not every such curve was filed as active; inconclusive = small, poorly fitted or top-dose-only effect, or effect the other way, or a change in a side signal; the % refers to the signal ratio; also: potency is read from the fitted curve at half-maximal effect; % is scaled to controls: 0 for no effect and ±100 for the full control effect
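S3 HeLa stable clones carrying a lamin A-EGFP splicing minigene plus DsRed2 were seeded at 600 cells/well in Opti-MEM with 2% FBS, pin-dosed and incubated 48 h at 37°C. Acumen cytometry (488 nm) gave the GFP/RFP total-intensity ratio.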
Tau fibril TEM = Inhibits human tau fibrillization. AID 1719. fibril grade (0 = clumped fibrils, 4 = only tiny pieces) (no concentration beside the values). actives 70% (n = 45). recombinant tau K18 P301L fibrillization, TEM grading; hits give high values. shares compounds with Tau fibril ThT;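 active = compounds whose electron micrographs showed tau fibrils broken into shorter filaments or fragments, graded high on fibril breakup; inconclusive = micrographs gave an unclear fibril picture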
tau sediment = inhibitors of human tau fibrillization, sedimentation test; shares compounds with Tau fibril ThT; recombinant tau K18 P301L (four-repeat tau fragment), sedimentation SDS-PAGE densitometry; inhibition, % at 100 µM; actives 50% (n = 110); AID 1720; in the data active = inhibition above about 40%; inconclusive = no clear call, values can overlap the other calls; inactive = below about 18%
An asterisk follows results filed as active; ? = inconclusive; . = not tested or not shown; [ ] = another dose, or the depositor's remark. Sampled rows, rich in hits. Any-hit rate of the full collection: about 3.2%. Unless noted, calls follow the shape of the dose curve; as a rule, active = well fitted curve in the direction sought with a large enough effect; inconclusive = small, poorly fitted or top-dose-only effect, or another doubt; inactive = no such curve, though single readings can be large; an effect the other way counts as inactive or inconclusive.

SMILES	CBFb-RUNX1 inh	Tau fibril FP	Tau fluor counter	Tau fibril ThT	JMJD2E inh	LMNA splice mod	tau sediment	others
COc1ccc(NC(=O)CCNS(=O)(=O)c2cccc3nsnc23)cc1Cl	.	0%	-17%	-10%	.	.	.
COC(=O)CC1(c2ccccc2)C(=O)c2ccccc2C1=O	9%	-4%	-12%	-8%	5%	9%	.
O=C(CSc1n[nH]c(=O)[nH]c1=O)N/N=C/c1ccccc1O	-24%	-15%	0%	-1%	14µM*	1%	.
COc1ccc(C(=O)CSC2=C(C#N)C3(CCCCC3)C(C#N)=C(N)N2)cc1	2%	8%	?	-12%	-4%	?	.
CCOC(=O)c1nn(-c2ccc(OC)cc2)c(=O)c2c(N)scc12	-8%	?	?	8.9µM*	?	-13%	66*	Tau fibril TEM=2*
CCOC(=O)c1cccc(Nc2c3c(nc4ccccc24)CCC3)c1	.	-5%	?	-9%	.	.	.
CCOC(=O)c1nn(-c2ccc(Cl)c(Cl)c2)c(=O)c2c(N)scc12	.	.	.	.	.	.	12
COC(=O)c1c(NC(=O)CCCOc2ccc(C(C)(C)C)cc2)sc2c1C(C(=O)OC)CC2 (centres undefined)	.	?	?	8.9µM*	.	.	?	Tau fibril TEM=0
Cc1ccc(SCc2cc(=O)n(C)[nH]2)cc1	-14%	?	?	2.2µM*	?	26%[9.22 µM]	14
Cc1ccc(C)c(N2CCN(S(=O)(=O)c3ccc4[nH]c5c(c4c3)CCCC5)CC2)c1	.	-5%	?	-7%	.	-10%[46 µM]	.
COc1ccc(OC)c(NC(=O)CN(C)S(=O)(=O)c2ccc3[nH]c4c(c3c2)CCCC4)c1	.	7%	?	-1%	.	?	.
CCOC(=O)C1CCN(C(=O)Cn2nc(CC)n3c(cc4sccc43)c2=O)CC1	.	2%	3%	-2%	.	.	.
Cc1cccc(NC2=C/C(=N/S(=O)(=O)c3cccs3)c3ccccc3C2=O)c1	18%	4%	-4%	15%	3%	?	.
CCOC(=O)c1nn(-c2ccccc2)c(=O)c2c(NC(=O)c3ccccc3)scc12	.	.	.	.	.	.	2
Cc1cccc(C)c1[N+](=O)[O-]	-2%[21.7 µM]	.	.	.	.	.	.
COc1ccc(N2C(=O)[C@@H]3[C@H](C2=O)[C@H]2c4ccccc4C=CN2[C@@H]3C(=O)Nc2ccccc2)cc1	-6%	-1%	?	?	-6%	6%	.
COc1ccc2c(c1)c(CC(=O)Nc1ccc(C(C)=O)cc1)c(C)n2C(=O)c1ccc(Cl)cc1	-4%	?	?	?	-13%	?	12
Nc1cc([N+](=O)[O-])ccc1C(=O)O	0%[21.7 µM]	.	.	.	.	.	.
Cc1ccc(NCc2cc3cc4c(cc3n(CC(=O)Nc3ccc(C)cc3)c2=O)OCCO4)cc1	.	14%	?	-3%	.	.	9
CC(C)c1ccc(NS(=O)(=O)c2ccc3[nH]cc(C(=O)NCCc4ccccc4)c(=O)c3c2)cc1	.	?	-8%	5%	.	13%[46 µM]	8
COc1ccc2cc(C(=O)NCc3ccccc3)c(=Nc3ccc(C(=O)O)cc3)oc2c1	6%	9%	10%	?	?	21%[46 µM]	.
CCOC(=O)c1nn(-c2cccc(C(F)(F)F)c2)c(=O)c2c(N)scc12	.	.	.	.	.	.	41*
Cn1ncc(Cl)c1C(=O)Nc1cccc(Cl)c1	-1%	?	-28%	13µM*	-2%	-9%	93*	Tau fibril TEM=3*
CC1(C)Cc2ccccc2C2=NNC(=O)C2=N1	2%	?	-12%	16µM*	?	?	.
COc1ccc(N/C=C\C(=O)c2ccc(C)cc2)cc1OC	-3%	3%	?	10µM*	-5%	?	.
SMILES	CBFb-RUNX1 inh	Tau fibril FP	Tau fluor counter	Tau fibril ThT	JMJD2E inh	LMNA splice mod	tau sediment	others
Cc1ccc(N(C)S(=O)(=O)c2nnc(NC(=O)C3CCCCC3)s2)cc1	.	?	-3%	4%	.	2%[46 µM]	12
Cc1ccc(-c2ccc(/C=N/N=C3/NC(=O)C(CC(=O)O)S3)o2)c([N+](=O)[O-])c1 (centres undefined)	-8%	?	-23%	10µM*	-8%	1%	?	Tau fibril TEM=?
Cc1[nH]n(-c2ccccc2)c(=O)c1C=Nc1ccc(S(=O)(=O)N=C(N)N)cc1	3%	-4%	-14%	.	-7%	.	.
CC(C)(C)c1ccc(NC(=O)N2CCN(c3ccc([N+](=O)[O-])cn3)CC2)cc1	1%	?	?	?	67%	.	15
COc1ccc(CNC(=O)Cn2nc(C)n3cccc3c2=O)cc1	.	?	-15%	17%	.	.	5
COc1ccc(Cl)cc1NC(=O)Cn1nc(Cc2ccncc2)c2ccccc2c1=O	.	2%	-17%	4%	.	.	.
CCCCNC(=O)Cn1c(=O)cc(C)c2c(C)nn(-c3ccc(CC)cc3)c21	.	-12%	1%	9%	.	-9%[46 µM]	.
N#CC1=C(N)SC(N)=C(C#N)C1c1ccnc2ccccc12	-3%	?	-25%	28µM*	?	2%	.
Cc1c(N/N=C(\C#N)C(=O)c2ccc(Cl)cc2)c(=O)n(-c2ccccc2)n1C	-30%	-2%	-6%	0%	6%	?	.
O=C1OCCN1C(=O)[C@H]1[C@H](c2ccc(F)cc2)C(c2ccccc2)=NN1c1ccccc1	?	-7%[81.3 µM]	?	-8%[81.4 µM]	.	.	.
CC(=O)C1=C(O)C(=O)N(CCC(=O)O)C1c1ccccc1[N+](=O)[O-] (centres undefined)	5%	4%	-2%	-1%	-12%	7%[46 µM]	.
Cc1cc(SCC(=O)Nc2ccc(O)cc2)n2nc(C)c(-c3ccccc3)c2n1	3%	0%	?	?	0%	.	.
CC(C)C(N)C(=O)O (centres undefined)	13%	-4%	0%	4%	.	.	.
COc1ccccc1Nc1ncnc2c1cnn2-c1cccc(C)c1	-1%	-5%	-25%	-19%	-30%	?	.
COc1ccc2[nH]c(=O)c(CNc3ccccc3OC)cc2c1	-21%	10µM*	?	7.9µM*	?	.	61*	Tau fibril TEM=?
O=C(CSc1nnc2scc(-c3ccc(Cl)cc3)n12)Nc1ccc(F)cc1	.	-8%	-17%	2%	.	.	.
NCCc1ccc(O)c(O)c1	.	?	-28%	?	13µM*	?	15
CCOC(=O)c1nn(-c2ccc(C)c(C)c2)c(=O)c2c(N)scc12	-1%	-5%	-15%	-10%	3%	4%	?
